Inconclusive results are not listed. Active and inactive are the calls of the source. How the source made its calls, unless noted: active means hit-call score of the fitted dose curve at least 0.9, where 1 is the maximum; inactive means score below 0.9.
Columns and labels:
[1] = molecular target: Steroid hormone receptor ERR1 (Homo sapiens) (UniProt P11474); test: ATG_ERRa_TRANS: Attagene TRANS-FACTORIAL HepG2 Assay for human Estrogen-Related Receptor alpha (ERRa) (AID 2282971; active means hit-call score of the fitted dose curve at least 0.9, where 1 is the maximum); conditions: HepG2 Attagene TRANS reporter, ERRa transactivation
How it was run: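 HepG2 cells transiently transfected with GAL4-UAS reporter units and chimeric NR-Gal4 constructs; after 24 hour compound incubation, reporter mRNA quantified by RT-PCR, fluorescent labelling and capillary electrophoresis, gain of signal versus DMSO.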

[2] = BSK_3C_Vis: BioMAP Diversity Plus: 3C Assay for Morphology Visualization (AID 2283025); conditions: primary human endothelial cells (HUVEC);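 further: fitted both ways so gain or loss versus DMSO counts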
How it was run: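 Morphology read by light microscopy serves as a background control for the multiplexed 3C assay in human umbilical vein endothelial cells, taken 24 h after dosing, with DMSO as the negative control and bidirectional curve fitting.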

[3] = read-out: Transforming growth factor beta 1 (TGFb1), TGFB1 (gene 7040); test: BSK_BE3C_TGFb1: BioMAP Diversity Plus: BE3C Assay for Transforming growth factor beta 1 (TGFb1) Biomarker Activity (AID 2283036); conditions: primary human bronchial epithelial cells; actives raise or lower the signal
How it was run: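 Bronchial epithelial primary cells are treated with test chemical, then TGF-b1 is quantified by ELISA after 24 hours. Values derive from bidirectional fitting against DMSO, with cytotoxicity checked by SRB staining in parallel cultures.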

[4] = read-out: Transforming growth factor beta 1 (TGFb1), TGFB1 (gene 7040); test: BSK_KF3CT_TGFb1: BioMAP Diversity Plus: KF3CT Assay for Transforming growth factor beta 1 (TGFb1) Biomarker Activity (AID 2283072); conditions: primary human keratinocytes with fibroblasts; actives raise or lower the signal
How it was run: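 KF3CT co-culture (keratinocytes + fibroblasts), 24 h exposure → TGF-b1 ELISA → bidirectional fit, DMSO = baseline. Parallel SRB total-protein staining (0.1% SRB, 10% TCA fixation, 560 nm) for cytotoxicity.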

[5] = BSK_SAg_Proliferation: Cell Proliferation Assessment in the BioMAP Diversity Plus: SAg Assay (AID 2283095); conditions: primary human HUVEC with PBMC;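 further: relative cell number as total protein by SRB absorbance in sub-confluent culture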
How it was run: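 Absorbance of sulforhodamine B at 560 nm reports total protein in a human vascular endothelial/PBMC co-culture after 96 h chemical exposure. Gain or loss of signal is fitted in both directions against DMSO.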

[6] = BSK_SAg_SRB: Viability Assessment in the BioMAP Diversity Plus: SAg Assay (AID 2283096); conditions: primary human HUVEC with PBMC;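 further: cells read one day after compound addition; hits may be either gain or loss of signal compared with DMSO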
How it was run: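 This overt-cytotoxicity endpoint quantifies protein in human endothelial/PBMC co-cultures at 24 h using SRB absorbance (560 nm) after trichloroacetic acid fixation. Values reflect signal change from the DMSO negative control, fitted bidirectionally.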

[7] = BSK_BT_PBMCCytotoxicity: PBMC Cytotoxicity Assessment in the BioMAP Diversity Plus: BT Assay (AID 2284225); conditions: primary human B cells with PBMC;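 further: PBMC viability measured by Alamar Blue dye reduction fluorescence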
How it was run: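 Viability by Alamar Blue reduction (6 h, ex/em 546/580 nm) after 90 h culture of SEB/TSST-1-activated PBMC (20 ng/mL each) given compound 1 h before activation. DMSO served as baseline for curve fitting.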

[8] = read-out: Secreted IgG (sIgG), gene 3500; test: BSK_BT_sIgG: BioMAP Diversity Plus: BT Assay for Secreted IgG (sIgG) Biomarker Activity (AID 2284226); conditions: primary human B cells with PBMC
How it was run: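 Cells (B cells with peripheral blood mononuclear cells) are dosed, cultured 24 h, then supernatant IgG is measured by ELISA. DMSO serves as negative control; curves are fitted for signal increase.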

[9] = read-out: Interleukin 6 (IL6), IL6 (gene 3569); test: BSK_BT_xIL6: BioMAP Diversity Plus: BT Assay for Interleukin 6 (IL6) Biomarker Activity (AID 2284228); conditions: primary human B cells with PBMC
How it was run: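 Human B cell/PBMC co-culture; secreted IL-6 quantified by Luminex xMAP 24 h after chemical dosing, fitted relative to DMSO. Parallel PBMC viability by Alamar Blue after 1 h pretreatment, 20 ng/mL SEB and TSST-1, 90 h incubation.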

[10] = read-out: Interleukin 17A (IL17A), IL17A (gene 3605); test: BSK_BT_xIL17A: BioMAP Diversity Plus: BT Assay for Interleukin 17A (IL17A) Biomarker Activity (AID 2284229); conditions: primary human B cells with PBMC
How it was run: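 Co-culture of human B cells and PBMC, dosed for 24 h in 96-well format. Secreted IL-17A measured with Luminex xMAP; gain-direction fitting against DMSO as baseline.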

[11] = read-out: Tumor necrosis factor (Homo sapiens) (UniProt P01375); test: BSK_BT_xTNFa: BioMAP Diversity Plus: BT Assay for Tumor necrosis factor alpha (TNF-alpha) Biomarker Activity (AID 2284230); conditions: primary human B cells with PBMC
How it was run: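 Endpoint derived in the positive direction versus DMSO vehicle. Cells: B cells together with PBMC, exposed 24 h before TNF-alpha in the medium was read on the Luminex xMAP platform.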

[12] = read-out: Collagen I, COL1A1 (gene 1277); test: BSK_MyoF_CollagenI: BioMAP Diversity Plus: MyoF Assay for Collagen I Biomarker Activity (AID 2284238); conditions: primary human lung fibroblasts
How it was run: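 Primary human lung fibroblasts (MyoF system) treated 24 h; Collagen I quantified by ELISA and fitted in positive direction against DMSO. Parallel SRB total-protein staining assessed overt cytotoxicity.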

[13] = read-out: Collagen III, COL3A1 (gene 1281); test: BSK_MyoF_CollagenIII: BioMAP Diversity Plus: MyoF Assay for Collagen III Biomarker Activity (AID 2284239); conditions: primary human lung fibroblasts
How it was run: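 Primary human lung fibroblasts (BioMAP MyoF system) exposed 24 h. Collagen III measured by ELISA; positive-direction fit relative to DMSO.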

[14] = read-out: Interleukin 17F (IL17F), IL17F (gene 112744); test: BSK_BT_xIL17F: BioMAP Diversity Plus: BT Assay for Interleukin 17F (IL17F) Biomarker Activity (AID 2284243); conditions: primary human B cells with PBMC
How it was run: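 Human PBMC co-cultured with B cells, compound exposure 24 h; secreted IL-17F quantified by Luminex xMAP, referenced to DMSO control. PBMC viability measured in parallel by Alamar Blue reduction.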

[15] = read-out: Actin alpha 1 (ACTA1), ACTA1 (gene 58); test: BSK_MyoF_ACTA1: BioMAP Diversity Plus: MyoF Assay for Actin alpha 1 (ACTA1) Biomarker Activity (AID 2284244); conditions: primary human lung fibroblasts
How it was run: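 Cells were exposed to chemical for 24 h before a-SMA levels were quantified by ELISA in human lung fibroblasts. Increases were fitted against DMSO as negative control; parallel SRB staining (0.1% after 10% TCA fixation, 560 nm) assessed cytotoxicity.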

[16] = read-out: Interleukin 2 (IL2), IL2 (gene 3558); test: BSK_BT_xIL2: BioMAP Diversity Plus: BT Assay for Interleukin 2 (IL2) Biomarker Activity (AID 2284245); conditions: primary human B cells with PBMC
How it was run: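 The BT system combines human B cells with peripheral blood mononuclear cells. Twenty-four hours after chemical dosing, secreted IL-2 was measured with xMAP bead technology, and responses were analyzed as increases over DMSO controls.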

[17] = read-out: Basic fibroblast growth factor (bFGF), FGF2 (gene 2247); test: BSK_MyoF_bFGF: BioMAP Diversity Plus: MyoF Assay for Basic fibroblast growth factor (bFGF) Biomarker Activity (AID 2284246); conditions: primary human lung fibroblasts
How it was run: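 Chemicals are added to human lung fibroblast cultures and incubated 24 h. bFGF is then measured by ELISA, while parallel cultures receive SRB staining for total protein as a cytotoxicity check. Data are fitted upward against DMSO.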

[18] = read-out: Collagen IV, COL4A1 (gene 1282); test: BSK_MyoF_CollagenIV: BioMAP Diversity Plus: MyoF Assay for Collagen IV Biomarker Activity (AID 2284247); conditions: primary human lung fibroblasts
How it was run: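 Human lung fibroblast system, 24 h chemical exposure. Endpoint: Collagen IV by ELISA, upward fit vs DMSO.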

[19] = read-out: Interleukin-8 (IL8), CXCL8 (gene 3576); test: BSK_MyoF_IL8: BioMAP Diversity Plus: MyoF Assay for Interleukin-8 (IL8) Biomarker Activity (AID 2284261); conditions: primary human lung fibroblasts
How it was run: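 Human lung fibroblast (MyoF system) cultures dosed for 24 h, then IL-8 measured by ELISA. Response taken relative to DMSO; parallel SRB total-protein staining for cytotoxicity.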

[20] = read-out: Decorin, DCN (gene 1634); test: BSK_MyoF_Decorin: BioMAP Diversity Plus: MyoF Assay for Decorin Biomarker Activity (AID 2284265); conditions: primary human lung fibroblasts
How it was run: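 Human lung fibroblast cultures were dosed for 24 h, and decorin was then measured by ELISA. Parallel cultures were stained with sulforhodamine B for total protein as a cytotoxicity check. Gain of signal was fitted relative to DMSO.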

Measured: AC50

Chain of Tumor necrosis factor (Homo sapiens) (P01375 whole entry, looked up): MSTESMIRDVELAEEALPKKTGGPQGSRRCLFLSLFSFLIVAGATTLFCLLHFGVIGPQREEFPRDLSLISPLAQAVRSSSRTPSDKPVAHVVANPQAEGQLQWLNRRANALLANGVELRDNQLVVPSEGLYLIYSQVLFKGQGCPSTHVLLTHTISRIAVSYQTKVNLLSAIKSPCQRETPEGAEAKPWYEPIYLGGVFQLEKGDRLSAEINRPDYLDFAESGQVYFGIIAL
Chain of Steroid hormone receptor ERR1 (Homo sapiens) (P11474 whole entry, looked up, the tested form may be a part): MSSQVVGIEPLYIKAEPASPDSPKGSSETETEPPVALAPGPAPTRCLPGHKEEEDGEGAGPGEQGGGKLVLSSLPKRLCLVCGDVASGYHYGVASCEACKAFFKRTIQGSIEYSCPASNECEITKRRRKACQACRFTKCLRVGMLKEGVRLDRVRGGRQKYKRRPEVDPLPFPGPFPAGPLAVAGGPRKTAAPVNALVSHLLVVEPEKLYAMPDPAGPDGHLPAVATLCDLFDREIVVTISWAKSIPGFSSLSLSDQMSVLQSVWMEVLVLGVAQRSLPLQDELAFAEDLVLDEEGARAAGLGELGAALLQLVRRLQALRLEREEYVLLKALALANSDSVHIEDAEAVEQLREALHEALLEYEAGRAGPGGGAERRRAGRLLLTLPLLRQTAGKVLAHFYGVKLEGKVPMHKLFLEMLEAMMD

CCOC(=O)NC(=S)Nc1ccccc1NC(=S)NC(=O)OCC
inactive: [1]

CC(C)COP(=O)(OCC(C)C)OCC(C)C
inactive: all assays above

CC(C)(C)C(O)C(Oc1ccc(-c2ccccc2)cc1)n1cncn1 (stereo not given)
active: [2] 37.6 µM | [4] 20 µM | [8] 17.9 µM | [12] 36.9 µM | [13] 30.5 µM | [15] 34.5 µM | [16] 20 µM | [17] 33.6 µM | [18] 20 µM | [20] 36.5 µM
inactive: [3] | [5] | [6] | [7] | [9] | [10] | [11] | [14] | [19]

CC(C)(C)C(=O)CCl
active: [5] 23.1 µM | [7] 12.9 µM | [8] 8.03 µM
inactive: all other assays above

O=[N+]([O-])C=Cc1ccccc1
active: [2] 8.8 µM | [3] 5.17 µM | [4] 3.05 µM | [5] 3.07 µM | [6] 12.6 µM | [7] 7.36 µM | [8] 5.7 µM | [9] 5.28 µM | [10] 5.44 µM | [11] 8.35 µM | [12] 14.2 µM | [13] 13.8 µM | [14] 5.05 µM | [15] 12.3 µM | [16] 6.08 µM | [17] 11.9 µM | [18] 3.97 µM | [19] 9.76 µM
inactive: [1] | [20]

From PubChem BioAssay (EPA / NIEHS)
